# PubChem BioAssay AID977606 (Broad Institute, 2014)
# Out of some 1,500 compounds screened, about 430 (29%) were called active. No rule for the calls is given here. These entries were drawn from the full list. Results with a measured potency or affinity are listed apart.
# Assay: glucose-independent GLuc insulin release activation – cell-based, INS-1E, Gaussia luciferase, luminescence, cherry-pick, counter-screen for glucose-dependent insulin secretion activators, dose response (AID 977606)
# Conditions: INS-1E Gaussia luciferase insulin secretion, no glucose, 100% = twice neutral-control luminescence; series mostly up to 35 µM
row,Structure (SMILES),outcome
1,Cc1cc(C)n2ncc(-c3cccc(Br)c3)c2n1,inactive
2,CCN(CC)C(=O)Cn1c(=O)oc2ccccc21,inactive
3,COC(=O)N1CCCCC1c1cc(C(=O)NCc2ccc(Cl)c(Cl)c2)no1 (stereo not drawn),inactive
4,c1ccc2c(N3CCCCC3)nc(N3CCCC3)nc2c1,inactive
5,CCOC(=O)c1nc(-c2ccccc2)oc1N(C)C,inactive
6,CCOC(=O)c1sc2nc(C)[nH]c(=O)c2c1C,inactive
7,COc1ccc(Cc2nnc(-c3ccccc3)o2)cc1,inactive
8,CCCc1nc2n[nH]c(N)c2c2c1COC(C)(C)C2,inactive
9,O=C(COc1nncc2ccccc12)NCC(F)(F)F,inactive
10,O=C(c1cccc(F)c1)N1CCCc2ccccc21,inactive
11,CCOc1ccc(CCNC(=O)COc2cccc(-n3cnnn3)c2)cc1OCC,inactive
12,COc1ccc(-c2ccc(=O)n(CC(=O)NC3CCc4ccccc43)n2)cc1OC (stereo not drawn),inactive
13,COCc1ccc(C(=O)NC2CCSc3ccccc32)cc1 (stereo not drawn),inactive
14,CCOc1ncccc1C(=O)Nc1ncc(C)s1,inactive
15,CCOc1ccc(C(=O)NCC(=O)OCCN2C(=O)c3ccccc3C2=O)cc1OCC,inactive
16,Cc1cc(NCc2ccccn2)nc2ccccc12,inactive
17,O=C(O)CCCC(=O)N1CCN(c2nc(-c3ccccc3)c3ccccc3n2)CC1,inactive
18,C/C=C1\COC(C(=O)NCc2ccccc2)(C(F)(F)F)C=C1C=C1CCCCC1 (stereo not drawn),inactive
19,CC1=NS(=O)(=O)NC(C)(C)C1,inactive
20,COc1ccc(C2=Nn3c(nnc3-c3ccccc3OC)SC2)cc1OC1CCOC1 (stereo not drawn),inactive
21,Cc1ccc2nc(Cl)nc(-c3ccccc3)c2c1,inactive
22,Cc1ccc2nc(N/N=C/c3ccccc3C#N)nc(-c3ccccc3)c2c1,inactive
23,CCOc1ccc(CCNC(=O)CCNC(=O)c2ccco2)cc1OCC,inactive
24,COc1ccc(CCNC(=O)CCc2ccccc2)cc1OC,inactive
25,COc1ccc(CCNC(=O)CCc2ccccc2O)cc1OC,inactive

row,Structure (SMILES),outcome
1,N=c1n(CCN2CCCCC2)c2ccccc2n1CC(O)COc1ccccc1 (stereo not drawn),inactive
2,Clc1cc(NC2CCCCC2)ncn1,inactive
3,COc1cccc(-c2cc(C(F)(F)F)nc(-n3cncn3)n2)c1,inactive
4,CN(C)S(=O)(=O)c1cccc(-c2csc(N/N=C/c3ccco3)n2)c1,inactive
5,COc1ccc(CNC(=O)CCn2c(=O)oc3ccccc32)c(OC)c1,inactive
6,Cc1cc(=O)n(Cc2ccccc2)c2ccccc12,inactive
7,CC1(c2ccc(OC(F)F)cc2)NC(=O)N(CC(=O)Nc2cccc(S(N)(=O)=O)c2)C1=O (stereo not drawn),inactive
8,CCCn1nc(C(=O)NC2CCCC2)c2ccccc2c1=O,inactive
9,O=c1[nH]nc(-c2ccccc2)c2ccccc12,inactive
10,COc1ccc(CCN(C)C(=O)COc2cccc(-n3cnnn3)c2)cc1OC,inactive
11,CNc1nc(OCC#N)nc(N2CCCCC2)n1,inactive
12,Cc1ccc(-n2nnnc2SCc2ccc(C(=O)O)cc2)cc1C,inactive
13,C=CCNC(=S)Nc1ccc2cn[nH]c2c1,inactive
14,O=S(=O)(N1CCOCC1)n1c(Cc2ccccc2)nc2ccccc21,inactive
15,CCN(CC(=O)Nc1ccccc1OC)C(=O)C1CCCC1,inactive
16,O=C(Nc1ccc(F)cc1)N1CCCCN2[C@@H](CO)[C@@H](c3ccc(C#Cc4ccccc4)cc3)[C@@H]2C1,inactive
17,COc1ccc(C2=Nn3c(nnc3-c3ccccc3OC)SC2)cc1OCC1CC1,inactive
18,COc1ccc(C2=NN(C(=O)CCCC(=O)O)C(c3cccs3)C2)cc1OC (stereo not drawn),inactive
19,O=c1[nH]nc(-c2cccs2)c2ccccc12,inactive
20,CCCc1cc(=O)n2[nH]c(C)c(-c3ccc(Cl)cc3)c2n1,inactive
21,CCN1CCN(c2ccc(S(=O)(=O)N3CCCCC3)cc2NC(=O)c2cc3ccccc3o2)CC1,inactive
22,COc1ccc(NC(=O)c2csc(C)c2)cc1OC,inactive
23,CCNC(=O)C1(C)CCCN1C(=O)c1cc(OC)c(OC)c(OC)c1 (stereo not drawn),inactive
24,COc1ccc(Nc2c3c(nc4ccccc24)CCC3)cc1,inactive
25,COc1ccc(/C=N/NC(=O)CN(C2=NS(=O)(=O)c3ccccc32)c2ccccc2)cc1OC,inactive

row,Structure (SMILES),outcome
1,O=C(O)COc1ccccc1-c1ccccc1,inactive
2,CCN(c1ccccc1)c1nc(Cl)nc2c1cnn2C,inactive
3,COCCNC(=O)c1cc2c(c(-c3cccc(C#Cc4ccc(OC)c(OC)c4)c3)n1)[C@H](CCO)N(S(=O)C(C)(C)C)C2 (stereo partly drawn),inactive
4,COc1ccc(C(=O)C2CCCN(C(=O)c3n[nH]c4c3CCCC4)C2)cc1OC (stereo not drawn),inactive
5,Cn1c(=O)[nH]c(=O)c2c1nc(N1CCCCC1)n2C/C=N/Nc1ccc(C(=O)O)cc1,inactive
6,Cc1cc(-c2ccc(S(=O)(=O)N3CCN(C)CC3)s2)on1,inactive
7,Cc1cccc(C)c1NC(=O)NC1CCc2ccccc21 (stereo not drawn),inactive
8,COC(=O)c1ccc(C)c(-n2c(=O)n(Cc3ccccc3)c(=O)c3[nH]cnc32)c1,inactive
9,COC(=O)c1scc(C)c1NC(=O)CC1NCCNC1=O (stereo not drawn),inactive
10,O=C(c1ccccc1)c1ccc2ccccc2n1,inactive
11,COc1ccc(CCNC(=O)NS(=O)(=O)c2ccc(C)cc2)cc1OC,inactive
12,COc1cc2c(cc1OC)C(CSc1ccccc1C(=O)O)=NC(C)(C)C2,inactive
13,Cc1cccc2[nH]c3c(N4CC=C(c5ccc(F)cc5)CC4)ncnc3c12,inactive
14,COc1cc(C)c(C)cc1S(=O)(=O)N1CCCCC1c1cccnc1 (stereo not drawn),inactive
15,C[C@@H]1CC2=C(C(=O)OC(C)(C)O2)[C@H](c2ccc(F)cc2)O1,inactive
16,CCCCn1c(=O)n(C)c(=O)c2c3c(sc21)COC(C)(C)C3,inactive
17,COc1ccc(-c2cc(C(=O)N3CCCCCC3)no2)cc1OC,inactive
18,CCOC(=O)c1csc(-c2ccc(OC)c(OC)c2)n1,inactive
19,C[C@@H]1CN([C@H](C)CO)C(=O)CCCn2cc(nn2)CO[C@H]1CN(C)S(=O)(=O)c1cccs1,inactive
20,CCOc1ccc(-c2noc(CCC(=O)NC)n2)cc1OCC,inactive
21,CCOc1cc(C(=O)N(C)CC(=O)Nc2cccc3ccccc23)ccc1OC,inactive
22,COc1cc2c(cc1OC)-c1cc(Nc3ccccc3C)nc(=O)n1CC2,inactive
23,CCOc1ccc(CCNC(=O)COC(=O)c2ccc(C)s2)cc1OCC,inactive
